# Measured values as given in PubChem BioAssay.
# Results filed as inconclusive are left out. Activity calls are given as the source filed them.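 Rule for the calls, unless noted: active = GFP response below 50% of the DMSO control; inconclusive = fewer than 70 events counted for a yeast strain; inactive = the rest.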
# Experiments:
# [1] = yeast TOR pathway RPL19A-GFP modulators, primary screen, cell-based, S. cerevisiae, multiplex flow cytometry (AID 1862; in the data active = percent of DMSO control GFP below about 86%;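 note: lower values mimic rapamycin by blocking the RPL19A rise seen in DMSO cells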); details: S. cerevisiae RPL19A-GFP strain, flow cytometry fluorescence, 3 h; at 10 µM; stronger effect = lower value
# [2] = modulators of CIT2-GFP expression in yeast, primary screen, S. cerevisiae, GFP fusion, multiplex flow cytometry (AID 1870;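 active = percent response above a set limit, the screen-wide mean plus 3 SD, cut at about 130% in these data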;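 note: barcoded CIT2-GFP strain pooled with four other GFP strains with rapamycin as positive control; median GFP fluorescence per well over plate mean of DMSO wells so 100% = DMSO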); details: 3 h, at 10 µM, stronger effect = higher value
# [3] = modulators of LAP4-GFP expression in yeast, primary screen, S. cerevisiae, multiplex flow cytometry (AID 1873;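 active = GFP signal, as percent of the solvent control, above the screen mean plus 3 SD, about 149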); details: 3 h, at 10 µM, stronger effect = higher value
# [4] = inhibitors of CD8+ T cell-vesicle binding, pilot screen, LFA-1/ICAM-1 modulator project, MLPCN validation set, flow cytometry (AID 2523;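 active = response below a set limit, under 55% cells CD8-positive and vesicle-bound, and CD8 cells' 90th-percentile brightness under 279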;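 for vesicle binding response: mean PE anti-B7-1 fluorescence of CD8+ cells relative to row control; 100% = QL9-loaded vesicles with DMSO vehicle in the same plate row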); details: 2C mouse CD8+ T cells, at 7 µM, stronger effect = lower value; double positive events: measured here: CD8+/vesicle+ event percentage
# [5] = biological target: Integrin beta-1 (Homo sapiens) + Integrin alpha-4 (Homo sapiens) (UniProt P13612+P05556); test: inhibition of HUTS-21 binding to VLA-4, pilot screen, VLA-4 allosteric modulator project, U937 cells, HUTS-21 mAb, flow cytometry, validation set (AID 2674;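 active = inhibition above 50%, about 3 SD of the validation set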;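 note: antibody binding induced by the VLA-4 ligand LDV present at three times its Kd; 0% = LDV ligand with antibody and no compound and 100% = antibody without LDV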); details: HUTS-21 LIBS mAb binding, at 6.7 µM, stronger effect = higher value
# Integrin beta-1 (Homo sapiens) + Integrin alpha-4 (Homo sapiens), sequence (P05556 whole entry, looked up): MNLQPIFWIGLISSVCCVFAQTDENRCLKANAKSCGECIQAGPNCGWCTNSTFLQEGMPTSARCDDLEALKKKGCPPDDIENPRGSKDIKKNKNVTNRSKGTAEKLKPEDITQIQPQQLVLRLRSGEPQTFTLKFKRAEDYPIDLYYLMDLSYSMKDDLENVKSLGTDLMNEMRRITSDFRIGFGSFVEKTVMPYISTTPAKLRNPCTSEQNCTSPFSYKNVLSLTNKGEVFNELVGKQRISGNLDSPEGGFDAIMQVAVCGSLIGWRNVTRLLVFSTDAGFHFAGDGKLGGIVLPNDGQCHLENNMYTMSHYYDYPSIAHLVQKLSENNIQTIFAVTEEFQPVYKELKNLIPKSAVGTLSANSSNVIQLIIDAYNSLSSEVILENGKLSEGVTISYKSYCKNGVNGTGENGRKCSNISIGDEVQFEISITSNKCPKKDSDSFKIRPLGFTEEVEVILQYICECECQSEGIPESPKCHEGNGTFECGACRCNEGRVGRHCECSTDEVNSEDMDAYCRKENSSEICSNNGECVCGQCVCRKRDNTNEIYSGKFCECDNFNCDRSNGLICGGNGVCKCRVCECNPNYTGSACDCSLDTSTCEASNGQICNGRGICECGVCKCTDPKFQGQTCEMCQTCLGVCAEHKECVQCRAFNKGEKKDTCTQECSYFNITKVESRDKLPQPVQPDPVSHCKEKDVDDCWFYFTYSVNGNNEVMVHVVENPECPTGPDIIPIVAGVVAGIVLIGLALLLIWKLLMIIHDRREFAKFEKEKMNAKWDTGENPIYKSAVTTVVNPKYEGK
# Integrin beta-1 (Homo sapiens) + Integrin alpha-4 (Homo sapiens), sequence (P13612 whole entry, looked up): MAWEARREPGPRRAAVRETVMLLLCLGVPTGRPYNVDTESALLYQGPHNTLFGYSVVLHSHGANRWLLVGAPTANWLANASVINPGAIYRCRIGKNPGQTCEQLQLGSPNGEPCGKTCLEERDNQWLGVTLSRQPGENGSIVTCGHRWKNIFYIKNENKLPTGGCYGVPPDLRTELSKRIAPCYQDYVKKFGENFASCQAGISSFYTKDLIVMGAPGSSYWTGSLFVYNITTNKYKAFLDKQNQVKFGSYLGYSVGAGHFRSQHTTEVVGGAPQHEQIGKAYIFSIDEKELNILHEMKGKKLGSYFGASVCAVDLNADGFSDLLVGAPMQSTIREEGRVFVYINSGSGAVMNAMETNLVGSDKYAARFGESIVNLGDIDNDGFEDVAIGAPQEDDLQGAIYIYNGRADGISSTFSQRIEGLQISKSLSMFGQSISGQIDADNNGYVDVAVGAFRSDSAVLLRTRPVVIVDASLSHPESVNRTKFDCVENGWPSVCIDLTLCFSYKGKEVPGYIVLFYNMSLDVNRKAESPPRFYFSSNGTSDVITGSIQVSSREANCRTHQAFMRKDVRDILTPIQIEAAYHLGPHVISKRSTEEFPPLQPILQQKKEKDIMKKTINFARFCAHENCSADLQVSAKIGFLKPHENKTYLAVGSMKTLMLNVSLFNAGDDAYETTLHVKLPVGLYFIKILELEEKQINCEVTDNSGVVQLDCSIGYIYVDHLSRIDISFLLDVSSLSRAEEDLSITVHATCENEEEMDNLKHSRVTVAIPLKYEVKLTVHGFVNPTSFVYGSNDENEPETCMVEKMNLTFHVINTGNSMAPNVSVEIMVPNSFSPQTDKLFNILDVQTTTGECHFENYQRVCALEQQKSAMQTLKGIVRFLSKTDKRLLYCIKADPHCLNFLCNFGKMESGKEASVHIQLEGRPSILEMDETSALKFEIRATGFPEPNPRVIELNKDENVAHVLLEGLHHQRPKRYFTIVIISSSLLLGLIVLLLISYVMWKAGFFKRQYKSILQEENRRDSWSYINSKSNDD
# [6] = superoxide lowering in aged yeast cells, pilot screen, validation compound set (AID 2706;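 active = superoxide response below 65% of plate, a cut near 3 SD across the whole screen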;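 note: yeast exposed to compound for one week at 30 degrees C before staining; 100% = mean of all compound wells on the same plate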); details: S. cerevisiae aging, superoxide DHE fluorescence; at 10 µM; stronger effect = lower value
# [7] = biological target: Beta-adrenergic receptor kinase 1 (Homo sapiens) (UniProt P25098); test: GRK2 binders displacing RNA aptamer, biochemical, validation, human GRK2, bead flow cytometry (AID 488806;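 active = aptamer binding inhibition above 30%, about 3 SD of noise from non-fluorescent compounds; inactive = inhibition at or below 30%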); details: bead-bound GRK2, FAM-aptamer displacement, at 10 µM, stronger effect = higher value
# Beta-adrenergic receptor kinase 1 (Homo sapiens), sequence (P25098 whole entry, looked up): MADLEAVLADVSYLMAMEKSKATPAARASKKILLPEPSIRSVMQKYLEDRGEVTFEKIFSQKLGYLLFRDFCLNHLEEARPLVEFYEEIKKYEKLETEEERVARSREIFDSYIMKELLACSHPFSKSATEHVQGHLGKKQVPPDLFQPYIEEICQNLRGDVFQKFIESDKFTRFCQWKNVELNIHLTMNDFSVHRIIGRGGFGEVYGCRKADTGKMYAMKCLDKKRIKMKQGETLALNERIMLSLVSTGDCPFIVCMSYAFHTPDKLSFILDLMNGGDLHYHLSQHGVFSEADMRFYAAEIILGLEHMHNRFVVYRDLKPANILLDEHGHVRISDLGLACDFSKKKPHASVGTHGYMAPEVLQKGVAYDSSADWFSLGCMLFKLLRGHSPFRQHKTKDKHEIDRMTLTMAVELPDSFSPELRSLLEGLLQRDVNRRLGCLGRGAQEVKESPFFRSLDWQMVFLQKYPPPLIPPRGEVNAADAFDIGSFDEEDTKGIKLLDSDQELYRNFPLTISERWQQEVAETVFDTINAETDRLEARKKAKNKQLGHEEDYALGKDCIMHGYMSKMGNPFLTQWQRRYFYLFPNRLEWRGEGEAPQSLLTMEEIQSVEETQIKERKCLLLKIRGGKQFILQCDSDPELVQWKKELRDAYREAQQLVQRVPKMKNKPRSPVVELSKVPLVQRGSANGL
# [8] = biological target: Beta-2 adrenergic receptor (Homo sapiens) (UniProt P07550); test: beta2AR agonists driving receptor internalization, pilot screen, cell-based, FAP fluorogen, flow cytometry, validation set (AID 504459;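 active = percent response above 42, roughly 3 SD of non-fluorescent test compounds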;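 note: agonist-driven loss of surface beta2AR via internalization measured by FAP dye flow cytometry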); details: Am2.2-beta2AR cells, FAP surface receptor flow cytometry; at 10 µM; stronger effect = higher value
# Beta-2 adrenergic receptor (Homo sapiens), sequence (P07550 whole entry, looked up): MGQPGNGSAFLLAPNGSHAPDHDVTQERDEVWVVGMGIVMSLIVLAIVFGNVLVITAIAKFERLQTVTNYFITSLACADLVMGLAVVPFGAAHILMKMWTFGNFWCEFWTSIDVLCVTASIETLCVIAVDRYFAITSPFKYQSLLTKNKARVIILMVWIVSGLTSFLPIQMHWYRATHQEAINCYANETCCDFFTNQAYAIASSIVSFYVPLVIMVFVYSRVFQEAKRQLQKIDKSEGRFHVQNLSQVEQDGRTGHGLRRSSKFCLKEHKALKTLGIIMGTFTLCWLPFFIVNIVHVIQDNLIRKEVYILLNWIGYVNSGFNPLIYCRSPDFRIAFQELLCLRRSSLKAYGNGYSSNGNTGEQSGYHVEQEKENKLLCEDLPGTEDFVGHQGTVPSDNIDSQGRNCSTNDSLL
# [9] = biological target: AP-2 complex subunit beta (Homo sapiens) (UniProt P63010); test: inhibitors of arrestin peptide binding to AP2, pilot screen, biochemical, validation set, GST-AP2 beads, flow cytometry (AID 504541;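 active = inhibition above 54%, about 3 SD of non-fluorescent compounds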;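 note: AP2 carries R879A mutation and is captured from E. coli lysate; bead-bound FITC arrestin peptide fluorescence measuring arrestin peptide binding to AP2; 0% = DMSO wells and 100% = excess unlabeled arrestin peptide control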); details: FITC arrestin peptide, at 10 µM, stronger effect = higher value
# AP-2 complex subunit beta (Homo sapiens), sequence (P63010 whole entry, looked up, one chain of several): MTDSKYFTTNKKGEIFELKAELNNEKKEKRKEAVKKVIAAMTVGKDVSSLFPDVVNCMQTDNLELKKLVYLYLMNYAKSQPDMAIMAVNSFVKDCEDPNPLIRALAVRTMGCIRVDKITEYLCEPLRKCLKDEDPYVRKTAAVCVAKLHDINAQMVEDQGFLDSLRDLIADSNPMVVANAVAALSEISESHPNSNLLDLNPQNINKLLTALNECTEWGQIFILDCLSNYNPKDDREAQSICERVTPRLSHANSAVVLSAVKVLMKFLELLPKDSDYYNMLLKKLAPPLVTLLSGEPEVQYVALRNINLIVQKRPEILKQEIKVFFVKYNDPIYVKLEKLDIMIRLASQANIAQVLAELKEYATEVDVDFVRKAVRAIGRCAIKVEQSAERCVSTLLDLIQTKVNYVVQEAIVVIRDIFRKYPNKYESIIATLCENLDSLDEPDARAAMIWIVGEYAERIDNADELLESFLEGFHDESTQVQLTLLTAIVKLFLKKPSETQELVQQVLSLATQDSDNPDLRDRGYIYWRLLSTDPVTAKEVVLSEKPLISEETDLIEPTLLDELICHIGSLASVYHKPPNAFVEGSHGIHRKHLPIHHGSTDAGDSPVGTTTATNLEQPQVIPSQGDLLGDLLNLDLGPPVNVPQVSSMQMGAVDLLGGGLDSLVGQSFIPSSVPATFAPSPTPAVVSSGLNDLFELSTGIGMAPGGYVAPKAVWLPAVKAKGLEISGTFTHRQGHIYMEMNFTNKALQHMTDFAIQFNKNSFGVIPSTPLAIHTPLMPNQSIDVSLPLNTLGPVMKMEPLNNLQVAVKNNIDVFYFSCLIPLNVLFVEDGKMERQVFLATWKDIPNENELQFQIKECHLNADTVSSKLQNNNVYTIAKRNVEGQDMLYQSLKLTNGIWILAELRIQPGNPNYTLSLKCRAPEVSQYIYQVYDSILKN
# [10] = yeast V-ATPase proton transport modulators, S. cerevisiae, pHLuorin, HTS validation (AID 504600; in the data active = response above about 15%;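 note: plate controls were DMSO for no effect and reference compound for full effect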); details: S. cerevisiae pHLuorin cytosolic pH, at 10 µM, stronger effect = higher value
# [11] = test system: anti-desmoglein-3 scFv antibody binding to human DSG3; test: inhibitors of anti-DSG3 scFv binding to DSG3, pilot screen, biochemical, validation compound set, bead-based, flow cytometry (AID 588368;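 active = binding below the plate cutoff, the plate median minus 3 SD, with a reading above zero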;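 note: signal is the median channel fluorescence of bead-bound GFP antibody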); details: Protein G beads, DSG3-Fc, scFv-GFP binding, at 10 µM, stronger effect = lower value
# [12] = test system: Botulinum neurotoxin type F light chain protease (Clostridium botulinum); test: Botulinum neurotoxin type F light chain protease inhibition, multiplex microsphere flow cytometry, validation set (AID 588459; call rule not given here); details: multiplex microsphere protease substrate cleavage assay, at 10 µM, stronger effect = higher value
# [13] = biological target: Botulinum neurotoxin type A (Clostridium botulinum) (UniProt P0DPI0); test: BoNT/A light chain protease inhibitors, biochemical, multiplex microsphere flow cytometry, validation set (AID 588460; call rule not given here); details: at 10 µM, stronger effect = higher value
# [14] = biological target: Lethal factor (Bacillus anthracis) (UniProt P15917); test: Lethal factor protease inhibitors, Bacillus anthracis, multiplex microsphere cleavage assay, validation set (AID 588461; call rule not given here); details: flow cytometry, at 10 µM, stronger effect = higher value
# [15] = inhibitors of fungal efflux pumps CDR1, CDR2, MDR1, pilot screen, validation compound set, multiplex, phenotypic (AID 588506;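 active = efflux inhibition above 0.42, the validation set average plus 4 SD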;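 note: Nile Red retained in cells so higher fluorescence means more efflux inhibition; 0 = negative control wells and 1 = enniatin B 25 µM full block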); details: S. cerevisiae pump-expressing triplex, Nile Red efflux flow cytometry; at 10 µM; stronger effect = higher value
# [16] = biological target: ATP-binding cassette sub-family B member 6 (Homo sapiens) (UniProt Q9NP58); test: ABCB6 transporter inhibitors, pilot screen, K562-ABCB6 cells, flow cytometry, validation set (AID 588550;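 active = inhibition above the screen-wide mean plus 3 SD, about 51%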;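 note: 0% = DMSO wells and 100% = benzethonium chloride 70 µM positive control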); details: K562-ABCB6 porphyrin accumulation, 1 h, at 10 µM, stronger effect = higher value
# ATP-binding cassette sub-family B member 6 (Homo sapiens), sequence (Q9NP58 whole entry, looked up): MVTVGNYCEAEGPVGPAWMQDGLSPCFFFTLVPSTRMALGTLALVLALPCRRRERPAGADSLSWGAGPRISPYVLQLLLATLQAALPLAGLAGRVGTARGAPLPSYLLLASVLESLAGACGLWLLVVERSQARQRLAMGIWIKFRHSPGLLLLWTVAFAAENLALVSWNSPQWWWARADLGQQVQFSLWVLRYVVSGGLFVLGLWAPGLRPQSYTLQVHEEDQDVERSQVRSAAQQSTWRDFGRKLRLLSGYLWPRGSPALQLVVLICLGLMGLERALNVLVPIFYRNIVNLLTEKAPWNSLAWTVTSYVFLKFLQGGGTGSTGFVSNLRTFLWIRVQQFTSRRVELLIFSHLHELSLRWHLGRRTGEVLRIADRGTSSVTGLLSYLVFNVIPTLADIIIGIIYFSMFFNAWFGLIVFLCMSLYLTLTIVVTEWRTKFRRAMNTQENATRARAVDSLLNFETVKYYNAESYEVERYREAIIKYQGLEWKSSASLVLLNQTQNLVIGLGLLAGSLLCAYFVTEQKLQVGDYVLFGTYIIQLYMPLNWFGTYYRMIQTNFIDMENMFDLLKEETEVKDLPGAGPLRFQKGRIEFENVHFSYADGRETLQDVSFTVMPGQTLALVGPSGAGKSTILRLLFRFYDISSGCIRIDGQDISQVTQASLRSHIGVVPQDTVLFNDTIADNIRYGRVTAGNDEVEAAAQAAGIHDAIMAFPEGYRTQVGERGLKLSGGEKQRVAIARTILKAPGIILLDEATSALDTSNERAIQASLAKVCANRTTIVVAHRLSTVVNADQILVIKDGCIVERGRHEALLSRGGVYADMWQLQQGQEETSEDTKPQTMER
# [17] = promoters of myeloid differentiation in arrested cells, primary screen, cell-based, GFP/MAC1 double positive, flow cytometry, validation set (AID 588685;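 active = differentiation response of at least 50%, scaled between solvent and reference control, from cells with both markers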;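 note: compound exposure lasts four days before antibody staining and flow analysis; 0% = DMSO wells and 100% = 5 µM fulvestrant positive control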); details: ER-HoxA9 marrow cells, stronger effect = higher value
# [18] = RPL19A-GFP modulators, yeast TOR pathway, confirmation, cell-based, S. cerevisiae, flow cytometry, cherry picks, mother/daughter gates (AID 2270); details: S. cerevisiae RPL19A-GFP strain, 3 h, at 10 µM, stronger effect = lower value, 100 = same GFP as DMSO wells
# [19] = LAP4-GFP expression modulators in yeast, confirmation, cell-based, cherry picks, flow cytometry, mother/daughter gates (AID 2271;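 active = GFP response above 150% of the DMSO control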;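 note: ratio of sample to DMSO plate mean so 100% equals DMSO level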); details: S. cerevisiae LAP4-GFP strain, 3 h, at 10 µM, stronger effect = higher value
# [20] = modulators of CIT2-GFP expression in yeast, confirmation, S. cerevisiae, GFP fusion, cherry picks, mother/daughter gates (AID 2274;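 active = GFP response above 150% of the DMSO level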); details: S. cerevisiae CIT2-GFP strain, flow cytometry, 3 h, at 10 µM, stronger effect = higher value
# [21] = measured here: daughter cell gate
# [22] = measured here: mother cell gate
# [23] = measured here: daughter cell gate response
# [24] = measured here: mother cell gate response
smiles,measurement,setting,value
O=C1C=Cc2ccccc2C1=O,percent of DMSO control GFP,[1],102% (inactive)
same,percent response of DMSO control,[2],116% (inactive)
same,GFP response vs DMSO,[3],89.1% (inactive)
same,double positive events,[4],43.3%
same,vesicle binding response,[4],71.6% (active)
same,inhibition,[5],-65.3% (inactive)
same,superoxide response (% of plate),[6],129% (inactive)
same,aptamer binding inhibition,[7],2% (inactive)
same,response,[8],-20.4% (inactive)
same,inhibition,[9],8% (inactive)
same,response,[10],1.9% (inactive)
same,binding (% of control),[11],109% (inactive)
same,inhibition,[12],-1.2% (inactive)
same,inhibition,[13],1.7% (inactive)
same,inhibition,[14],1.9% (inactive)
same,efflux inhibition (fraction of control),[15],-0.09 (inactive)
same,inhibition,[16],7% (inactive)
same,differentiation response,[17],5.73% (inactive)
CCN(CC)c1ccc(/C=C/[N+](=O)[O-])cc1,GFP response vs DMSO,[18],99.5% (inactive)
same,GFP response vs DMSO,[18]; [21],101%
same,GFP response vs DMSO,[18]; [22],100%
same,GFP response relative to DMSO,[19],130% (inactive)
same,GFP response relative to DMSO,[19]; [23],131%
same,GFP response relative to DMSO,[19]; [24],132%
same,"GFP response, % of DMSO",[20],104% (inactive)
same,"GFP response, % of DMSO",[20]; [21],106%
same,"GFP response, % of DMSO",[20]; [22],100%
O=C1NC(=S)NC(=O)C1=Cc1ccc2c(c1)CCN2CCCCl,GFP response vs DMSO,[18],98.4% (inactive)
same,GFP response vs DMSO,[18]; [21],87.8%
same,GFP response vs DMSO,[18]; [22],86%
same,GFP response relative to DMSO,[19],163% (active)
same,GFP response relative to DMSO,[19]; [23],110%
same,GFP response relative to DMSO,[19]; [24],184%
same,"GFP response, % of DMSO",[20],85.7% (inactive)
same,"GFP response, % of DMSO",[20]; [21],90.2%
same,"GFP response, % of DMSO",[20]; [22],76%
CCOC(=O)c1cncn1C(C)c1ccccc1 (stereo unspecified),percent of DMSO control GFP,[1],104% (inactive)
same,percent response of DMSO control,[2],106% (inactive)
same,GFP response vs DMSO,[3],80.2% (inactive)
same,double positive events,[4],60%
same,vesicle binding response,[4],404% (inactive)
same,inhibition,[5],7.85% (inactive)
same,superoxide response (% of plate),[6],97% (inactive)
same,aptamer binding inhibition,[7],4% (inactive)
same,response,[8],-9.36% (inactive)
same,inhibition,[9],-10.9% (inactive)
same,response,[10],2.71% (inactive)
same,binding (% of control),[11],101% (inactive)
same,efflux inhibition (fraction of control),[15],0.27 (inactive)
same,inhibition,[16],12% (inactive)
same,differentiation response,[17],2.2% (inactive)
O=c1[nH]c(=S)n(-c2ccccc2)c(O)c1/C=N/N1CCOCC1,GFP response vs DMSO,[18],102% (inactive)
same,GFP response vs DMSO,[18]; [21],103%
same,GFP response vs DMSO,[18]; [22],102%
same,GFP response relative to DMSO,[19],95.7% (inactive)
same,GFP response relative to DMSO,[19]; [23],97.5%
same,GFP response relative to DMSO,[19]; [24],96.2%
same,"GFP response, % of DMSO",[20],100% (inactive)
same,"GFP response, % of DMSO",[20]; [21],103%
same,"GFP response, % of DMSO",[20]; [22],99.3%
O=C(O)c1nn(Cc2ccc(Cl)cc2Cl)c2ccccc12,GFP response vs DMSO,[18],101% (inactive)
same,GFP response vs DMSO,[18]; [21],98.7%
same,GFP response vs DMSO,[18]; [22],104%
same,GFP response relative to DMSO,[19],103% (inactive)
same,GFP response relative to DMSO,[19]; [23],100%
same,GFP response relative to DMSO,[19]; [24],102%
same,"GFP response, % of DMSO",[20],93.9% (inactive)
same,"GFP response, % of DMSO",[20]; [21],91.5%
same,"GFP response, % of DMSO",[20]; [22],94.4%
O=C1NC(=O)N(c2ccccc2)C(=O)/C1=C/c1ccc(Sc2ccccc2)o1,GFP response vs DMSO,[18],99.7% (inactive)
same,GFP response vs DMSO,[18]; [21],98.5%
same,GFP response vs DMSO,[18]; [22],95.2%
same,GFP response relative to DMSO,[19],177% (active)
same,GFP response relative to DMSO,[19]; [23],135%
same,GFP response relative to DMSO,[19]; [24],170%
same,"GFP response, % of DMSO",[20],89.2% (inactive)
same,"GFP response, % of DMSO",[20]; [21],98.3%
same,"GFP response, % of DMSO",[20]; [22],79.3%
Cc1ccc(/C=C2\C(=O)NC(=O)N(CC3CCCO3)C2=O)s1 (stereo unspecified),GFP response vs DMSO,[18],92.7% (inactive)
same,GFP response vs DMSO,[18]; [21],95.9%
same,GFP response vs DMSO,[18]; [22],94.8%
same,GFP response relative to DMSO,[19],102% (inactive)
same,GFP response relative to DMSO,[19]; [23],102%
same,GFP response relative to DMSO,[19]; [24],104%
same,"GFP response, % of DMSO",[20],82.6% (inactive)
same,"GFP response, % of DMSO",[20]; [21],86.2%
same,"GFP response, % of DMSO",[20]; [22],79.5%
COc1cc(/C=C/C(=O)c2c(O)n(CCc3ccccc3)c(=O)[nH]c2=O)ccc1O,GFP response vs DMSO,[18],103% (inactive)
same,GFP response vs DMSO,[18]; [21],104%
same,GFP response vs DMSO,[18]; [22],103%
same,GFP response relative to DMSO,[19],90% (inactive)
same,GFP response relative to DMSO,[19]; [23],90.4%
same,GFP response relative to DMSO,[19]; [24],88.9%
same,"GFP response, % of DMSO",[20],115% (inactive)
same,"GFP response, % of DMSO",[20]; [21],114%
same,"GFP response, % of DMSO",[20]; [22],112%
